Test results as given in PubChem BioAssay (NCI).
Compounds without any hit were thinned out: in the full panel of roughly 79,000, 15% have a hit. Activity calls are given as the source filed them. Rule as the data show it: active = growth inhibition above about 70%; inactive = the rest.

Experiment: NCI Yeast Anticancer Drug Screen. Data for the mlh1 strain (AID 171);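 also: 0% = growth of vehicle-treated control cultures of the same strain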
Settings: S. cerevisiae mlh1 strain growth inhibition, stronger effect = higher value
Description: Growth inhibition of yeast strains with defined genetic alterations is measured as a screen for potential anti-cancer activity. Selected strains with alterations in DNA damage repair or cell cycle control were exposed to compounds and growth inhibition was measured relative to vehicle treated controls. The strain used in this assay is mlh1

Measured: growth inhibition

CN(C)CCC(=O)c1c[nH]c2ccccc12
inactive: at 1.2 µM -61% | at 3.7 µM -74% | at 11.0 µM -56% | at 33.0 µM -20% | at 100.0 µM 37%

Cc1[nH]nc(C(F)(F)F)c1N=NN(C)C
active: at 33.0 µM 99% | at 100.0 µM 99%
inactive: at 1.2 µM 4% | at 3.7 µM 48% | at 11.0 µM 52%

CCOC(=O)/C(O)=C(/C=N/C(=S)Nc1c(CC)cccc1CC)C(=O)OCC
inactive: at 1.2 µM -6% | at 3.7 µM -4% | at 11.0 µM 6% | at 33.0 µM 28% | at 100.0 µM 45%

Cc1cnc(/C=N\NC(N)=S)c2cccc(N)c12
inactive: at 1.2 µM -75% | at 3.7 µM -79% | at 11.0 µM -43% | at 33.0 µM 27%
active: at 100.0 µM 87%

O=c1[nH]c(=O)n(CCCO)cc1F
inactive: at 1.2 µM -30% | at 3.7 µM -15% | at 11.0 µM -19% | at 33.0 µM -15% | at 100.0 µM -19%

CNc1ccc2[nH]c3ccccc3c2c1
inactive: at 1.2 µM 3% | at 3.7 µM 1% | at 11.0 µM 0% | at 33.0 µM 1% | at 100.0 µM 65%

Cc1ccccc1C1=C(CC(=O)O)c2ccccc2CC1C (stereo not given)
active: at 33.0 µM 96% | at 100.0 µM 99%
inactive: at 1.2 µM 6% | at 3.7 µM 12% | at 11.0 µM 32%

Cc1ccc(Cl)c2c(=O)c3ccccc3[nH]c12
inactive: at 1.2 µM 0% | at 3.7 µM -1% | at 11.0 µM 0% | at 33.0 µM 0% | at 100.0 µM 12%
